In PubChem BioAssay (NCATS):
Records with an inconclusive call do not appear. Calls of active or inactive are those of the source. Unless noted, calls follow the shape of the dose curve; as a rule, active = well fitted curve in the direction sought with a large enough effect; inconclusive = small, poorly fitted or top-dose-only effect, or another doubt; inactive = no such curve, though single readings can be large; an effect the other way counts as inactive or inconclusive.

Experiments:
[1] = test system: KB-3-1; assay: Cytotoxic Profiling of Annotated Libraries Using Quantitative High-Throughput Screening (AID 1296008); details: Five cell lines viability, CellTiter-Glo ATP luminescence, 48-72 h; max response: active compounds read low; also: nearly all actives have a fitted effect of over 60% in size; also: potency is read from the fitted curve at half-maximal effect; as to max response: % is scaled to controls: 0 for no effect and ±100 for the full control effect
In short: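 Cells exposed to compounds for 48 or 72 hr at 37 degrees Celsius. Viability read as ATP-coupled luminescence with CellTiter-Glo after 10 min at room temperature.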

[2] = test system: CAOV3; assay: Primary qHTS to identify gynecologic anti-cancer compounds using libraries of approved drugs and bioactive compounds (AID 1345084); details: Gynecologic cancer cell panel viability, ATPlite luminescence, 48 h; series mostly up to 57.5 µM; also: nearly all actives have a fitted effect of over 55% in size; also: potency is read from the fitted curve at half-maximal effect
In short: (§1)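 Cytotoxicity screen measuring ATP content by luciferase luminescence. Each compound is applied at five concentrations for 48 h at 37 C with 5% CO2.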

[3] = test system: HeLa; assay: as above; details: Gynecologic cancer cell panel viability, ATPlite luminescence, 48 h; series mostly up to 57.5 µM
In short: as §1

[4] = test system: JEG-3; assay: as above; details: Gynecologic cancer cell panel viability, ATPlite luminescence, 48 h; series mostly up to 57.5 µM
In short: as §1

[5] = test system: SKOV3; assay: as above; details: Gynecologic cancer cell panel viability, ATPlite luminescence, 48 h; series mostly up to 57.5 µM
In short: as §1

[6] = Primary qHTS for inhibitors of nuclear receptor binding SET domain protein 2 (NSD2) in an RCH-ACV wild type WT cells (2C) (AID 1645877); also: nearly all actives have a fitted effect of over 70% in size; also: potency is read from the fitted curve at half-maximal effect
[7] = target: Glutathione peroxidase 1 (Homo sapiens) (UniProt P07203); assay: Primary qHTS Assay for Inhibitors of Recombinant Selenoprotein Glutathione Peroxidase 1 (GPX1) (AID 1845191); also: nearly all actives have a fitted effect of over 65% in size
In short: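 GR-coupled readout: NADPH consumption tracked by fluorescence, ex 340/em 450 nm, at t=0 and after 15 min at RT. Final mix 10 nM GPX1, 1 mM GSH, 0.5 mM CHP, 0.5 mM NADPH, 100 nM GR, 0.01% BSA, following 30 min enzyme–compound preincubation.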

[8] = Primary fluorescence-based thiol-reactive (MSTI) qHTS assay for identification of artifact compounds. (AID 1845221);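 also: thiol-reactive compounds lower the probe fluorescence signal; nearly all actives have a fitted effect of over 65% in size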
In short: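 Curve-fitted percent inhibition (4-parameter Hill) derived from fluorescence, Ex 525/Em 598 nm, scaled with Acetyl-MSTI and MSTI; 1 h incubation at room temperature.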

[9] = test system: Zika virus NS2B-NS3 protease (unlinked complex); assay: Primary screen GU Rhodamine qHTS for Zika virus inhibitors: Unlinked NS2B-NS3 protease assay (AID 1347159); also: % is scaled to controls: 0 for no effect and ±100 for the full control effect; nearly all actives have a fitted effect of over 60% in size
In short: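 In dose–response format, inhibition of unlinked protease (25 nM) was measured with 1.5 microM bis-peptide Rhodamine110 substrate. Aprotinin served as the intraplate control.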

[10] = target: Cytochrome P450 2D6 (Homo sapiens) (UniProt P10635); assay: Cytochrome P450 family 2 subfamily D member 6 (CYP2D6) small molecule antagonists: luciferase biochemical (cell-free) qHTS assay (AID 1645840; active = well fitted curve in the direction sought with a large enough effect in the repeat runs; an effect the other way counts as inactive or inconclusive; also: nearly all actives have a fitted effect of over 55% in size; also: potency is read from the fitted curve at half-maximal effect)
In short: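 P450-Glo CYP2D6 system: proluciferin substrate converted by enzyme to luciferin, read by luminescence proportional to activity. Enzyme-substrate mix with compound 10 min at room temperature, then NADPH regeneration 1 h before detection reagent.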

[11] = test system: HACAT; assay: qHTS assay to identify novel small-molecules to repurpose for Merkel cell carcinoma treatment (AID 1296009); details: MCC and control cell lines, CellTiter-Glo viability, 72 h; at 44.8 µM (top of the series) unless noted; also: nearly all actives have a fitted effect of over 60% in size
In short: (§2)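 Dose-response viability screen; 72 hr exposure at 37 degree celsius; CellTiter-Glo added, 10 min room temperature, luminescence read; RLUs scaled between no-cell and DMSO wells.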

[12] = test system: NIH3T3; assay: as above; details: MCC and control cell lines, CellTiter-Glo viability, 72 h; at 44.8 µM (top of the series) unless noted
In short: as §2

[13] = test system: CRL-7250; assay: as above; details: MCC and control cell lines, CellTiter-Glo viability, 72 h; series mostly up to 92 µM
In short: as §2

[14] = P-glycoprotein substrates identified in KB-3-1 adenocarcinoma cell line, qHTS therapeutic library screen (AID 1346986); also: nearly all actives have a fitted effect of over 60% in size
In short: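 In 1536-well format, 500 cells/well received pinned compound titrations and were incubated 72 h, 5% CO2. Viability was read by CellTiter-Glo; cytotoxic if AC50 < 10 uM and efficacy >50%.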

Sequence of Glutathione peroxidase 1 (Homo sapiens) (P07203 whole entry, looked up): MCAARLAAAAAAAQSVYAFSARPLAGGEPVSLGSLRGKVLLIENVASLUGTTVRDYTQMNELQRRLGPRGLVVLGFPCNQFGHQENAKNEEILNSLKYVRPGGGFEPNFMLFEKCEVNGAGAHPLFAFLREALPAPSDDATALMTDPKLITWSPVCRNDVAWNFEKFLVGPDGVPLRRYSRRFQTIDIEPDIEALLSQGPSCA
Sequence of Cytochrome P450 2D6 (Homo sapiens) (P10635 whole entry, looked up): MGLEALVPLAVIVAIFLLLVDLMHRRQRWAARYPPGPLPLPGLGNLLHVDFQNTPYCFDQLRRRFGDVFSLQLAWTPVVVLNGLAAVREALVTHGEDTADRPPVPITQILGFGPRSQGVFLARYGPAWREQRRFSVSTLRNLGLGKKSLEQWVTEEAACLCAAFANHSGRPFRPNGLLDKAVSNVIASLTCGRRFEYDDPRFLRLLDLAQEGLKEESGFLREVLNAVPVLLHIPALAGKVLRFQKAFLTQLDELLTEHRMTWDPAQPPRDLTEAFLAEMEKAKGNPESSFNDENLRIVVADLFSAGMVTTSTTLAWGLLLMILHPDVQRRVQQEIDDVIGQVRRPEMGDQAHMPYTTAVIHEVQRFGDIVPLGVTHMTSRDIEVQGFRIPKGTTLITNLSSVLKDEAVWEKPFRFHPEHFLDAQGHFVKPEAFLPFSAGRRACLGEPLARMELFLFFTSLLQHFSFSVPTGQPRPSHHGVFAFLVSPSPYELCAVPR

C=C1C2(C)CC3C(C)(O)C4=CC(=O)OC(C)(C)C4=CCC3(C)C13C(=O)OC(C)C3(O)C2=O (centres undefined)
inactive: max response [1] -10.5% | Potency [2] | Potency [3] | Potency [4] | Potency [5]

C=C1C(=O)CC2OC2(C)CC2OC(=O)C(=C)C2C(O)C1OC(=O)/C(C)=C\C (centres undefined)
active: Potency [6] 2010 nM
inactive: Potency [7] | Potency [8] | Potency [3] | Potency [4] | Potency [5]

O=C(N1CCCCC1Cc1ccccc1)n1cc(-c2ccc(-c3ccccc3)cc2)nn1 (centres undefined)
inactive: Potency [9] | Potency [10] | Potency [7] | Potency [8] | max response [1] -19% | outcome [11] | outcome [12] | Potency [2] | Potency [4] | Potency [5]

CN=C(NS(=O)(=O)c1ccc(Cl)cc1)N1C[C@H](c2ccccc2)C(c2ccc(Cl)cc2)=N1
inactive: Potency [9] | Potency [10] | Potency [8] | max response [1] -19.1% | Potency [13] | Potency [2] | Potency [3] | Potency [4] | Potency [5]

CC(=O)O[C@H]1C[C@]2(O)[C@@H]3CC[C@@H]4C[C@@H](O)CC[C@]4(C)[C@H]3CC[C@]2(C)[C@H]1c1ccc(=O)oc1
active: Potency [6] 57.8 nM | Potency [1] 58 nM | Potency [2] 158 nM | Potency [3] 316 nM | Potency [4] 316 nM | Potency [5] 100 nM
inactive: Potency [7] | Potency [8]

C[C@]12CC[C@H](O)C[C@@H]1CC[C@@H]1[C@@H]2CC[C@]2(C)C(=O)CC[C@@H]12
inactive: Potency [14] | Potency [9] | Potency [7] | Potency [8] | outcome [1] | Potency [2] | Potency [3] | Potency [4] | Potency [5]

C=C(C)C(=O)O[C@H]1[C@@H]2[C@H](C)C(=O)O[C@@H]2C[C@@H](C)[C@@H]2C=CC(=O)[C@]21C
inactive: Potency [9] | Potency [7] | Potency [8] | Potency [3]
active: Potency [6] 1790 nM | Potency [1] 3210 nM | Potency [2] 10000 nM

COC(=O)C12C(=O)C(C)(O)C(=O)C1(C)C(C)=CC1C34CCC(OC3=O)C(C)(C)C4CCC12C (centres undefined)
inactive: Potency [9] | Potency [6] | Potency [7] | max response [1] -12.2% | Potency [2] | Potency [3] | Potency [4] | Potency [5]

CN1CCCCC1Cn1cc(C(=O)c2cc([N+](=O)[O-])ccc2I)c2ccccc21 (centres undefined)
inactive: Potency [9] | Potency [6] | Potency [7] | max response [1] 6.42% | outcome [11] | outcome [12] | Potency [2] | Potency [3] | Potency [4] | Potency [5]

CN(C(=O)C(c1ccccc1)c1ccccc1)[C@H](CN1CC[C@H](O)C1)c1ccccc1
inactive: Potency [9] | Potency [7] | Potency [8] | max response [1] -3.45% | Potency [13] | outcome [11] | Potency [2] | Potency [3] | Potency [4] | Potency [5]
active: Potency [10] 122 nM

C[C@]12CC[C@H](O)C[C@@]1(O)CC[C@@H]1[C@@H]2CC[C@]2(C)[C@@H](c3ccc(=O)oc3)CC[C@]12O
inactive: Potency [9] | Potency [8] | Potency [2] | Potency [4] | Potency [5]

COc1ccc2c(c1)c(CCN(C)C)cn2S(=O)(=O)c1ccccc1
inactive: Potency [9] | Potency [7] | Potency [8] | max response [1] -1.74% | outcome [11] | outcome [12] | Potency [2] | Potency [3] | Potency [4] | Potency [5]
active: Potency [10] 1510 nM

CN1C(=O)[C@@H](Cc2c[nH]c3ccccc23)N=C(c2ccccc2F)c2ccccc21
inactive: Potency [9] | Potency [7] | max response [1] -7.12% | Potency [13] | Potency [2] | Potency [3] | Potency [4] | Potency [5]
active: Potency [10] 9520 nM

CN(Cc1cccc(-c2ccncc2)c1)C(=O)Oc1ccc(-c2ccc(C(N)=O)cc2)cc1
inactive: Potency [9] | Potency [8] | max response [1] 1.21% | Potency [13] | outcome [11] | Potency [2] | Potency [4] | Potency [5]

C=C(C)[C@@H]1[C@H]2OC(=O)[C@H]1[C@]1(O)C[C@H]3O[C@]34C(=O)O[C@H]2[C@]14C
inactive: Potency [14] | Potency [9] | Potency [7] | Potency [8] | Potency [13] | outcome [12] | Potency [2] | Potency [4] | Potency [5]

CC(C)[C@H](NC(=O)c1nn(Cc2ccc(F)cc2)c2ccccc12)C(N)=O
inactive: Potency [9] | Potency [6] | Potency [7] | Potency [8] | Potency [2] | Potency [3] | Potency [4] | Potency [5]
active: Potency [10] 16900 nM
